From PubChem BioAssay (Tox21)
Inconclusive results are not listed. The source made the active and inactive calls. Unless noted, the call rests on the fitted dose curve; in most records, active means well fitted curve in the direction sought with a large enough effect in the repeat runs; inconclusive means weak or mixed curves; inactive means no such curve, though single readings can be large; an effect the other way counts as inactive or inconclusive.

Key:
[1] = qHTS assay to identify aromatase inhibitors - cell viability counter screen (AID 743084);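 further: cells stimulated with testosterone during compound exposure; nearly all actives have a fitted effect of over 55% in size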
[2] = target: Aryl hydrocarbon receptor (Homo sapiens) (UniProt P35869); experiment: qHTS assay to identify small molecule that activate the aryl hydrocarbon receptor (AhR) signaling pathway (AID 743085);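 further: HG2L7.5c1 human HepG2 liver cells with stably integrated DRE-driven firefly reporter; series mostly up to about 70 µM; nearly all actives have a fitted effect of over 15% in size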
Procedure, shortened: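 HepG2 cells (HG2L7.5c1) stably carrying a firefly luciferase reporter driven by 20 dioxin responsive elements were exposed to compound for 24 h at 37C after a 5 h settling period; luminescence rise (ONE-Glo) indicated activation.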

[3] = qHTS assay to identify small molecule that activate the aryl hydrocarbon receptor (AhR) signaling pathway - cell viability counter screen (AID 743086);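 further: HepG2 liver cells carrying the AhR DRE luciferase reporter; series mostly up to about 70 µM; nearly all actives have a fitted effect of over 45% in size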
Procedure, shortened: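 HepG2-AhR-luc (HG2L7.5c1) cells, 4000/well, treated 24 h at 37 C with compound; viability measured as CellTiter-Fluor fluorescence after 30 min in the same wells as the luciferase read.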

[4] = target: Peroxisome proliferator-activated receptor gamma (Homo sapiens) (UniProt P37231); experiment: qHTS assay to identify small molecule agonists of the peroxisome proliferator-activated receptor gamma (PPARg) signaling pathway (AID 743094; active means well fitted activation curve with a large enough effect in the signal ratio in the repeat runs, not every such curve was filed as active; the % refers to the signal ratio)
Procedure, shortened: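 GeneBLAzer PPARg UAS-bla HEK293H cells were plated, rested 5 h, then exposed to compounds for 17 h at 37C. Beta-lactamase activity was read by LiveBLAzer B/G FRET substrate fluorescence after 1 h at room temperature.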

[5] = target: Peroxisome proliferator-activated receptor gamma (Homo sapiens) (UniProt P37231); experiment: qHTS assay to identify small molecule antagonists of the peroxisome proliferator-activated receptor gamma (PPARg) signaling pathway (AID 743191; calls by dose curve; further: series mostly up to about 63 µM; nearly all actives have a fitted effect of over 30% in size)
Procedure, shortened: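 GeneBLAzer PPARg UAS-bla HEK293H cells, 5 h post-plating, exposed to compounds 17 h at 37C. LiveBLAzer B/G FRET substrate added for 1 h at room temperature; beta-lactamase reporter read by fluorescence intensity.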

[6] = qHTS assay to identify small molecule antagonists of the peroxisome proliferator-activated receptor gamma (PPARg) signaling pathway - cell viability counter screen (AID 743194); further: nearly all actives have a fitted effect of over 55% in size
Procedure, shortened: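 Cytotoxicity counter screen in PPARg-bla HEK293H cells, same wells as reporter assay. Compounds plus 50 nM rosiglitazone (final) for 17 h at 37 C, then viability read by CellTiter-Glo luminescence.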

[7] = qHTS assay for small molecule agonists of the antioxidant response element (ARE) signaling pathway - cell viability counter screen (AID 743203; calls by dose curve; further: nearly all actives have a fitted effect of over 55% in size)
Procedure, shortened: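 ARE-bla HepG2 cells were plated, rested 5 h at 37C/5% CO2, then exposed to compounds in DMSO for 16 h. Viability was read as CellTiter-Glo luminescence after 30 min at room temperature, in the same wells as the ARE screen.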

[8] = qHTS assay for small molecule activators of the heat shock response signaling pathway - cell viability counter screen (AID 743209); further: nearly all actives have a fitted effect of over 50% in size
Procedure, shortened: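 HSE-bla HeLa cells plated overnight, then exposed to Tox21 compounds (23 nL in DMSO) for 5 h at 37 C. After the bla reporter read, CellTiter-Glo was added in the same wells and luminescence read after 30 min at room temperature.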

[9] = qHTS assay for small molecule activators of the heat shock response signaling pathway (AID 743210; active means well fitted activation curve with a large enough effect in the signal ratio in the repeat runs, with a control signal flat, not every such curve was filed as active; the % refers to the signal ratio; further: series mostly up to about 63 µM)
Procedure, shortened: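 HSE-bla HeLa cells (beta-lactamase reporter under heat shock response elements), plated overnight, then exposed to compounds 5 h at 37 C; LiveBLAzer B/G FRET substrate added, 2.5 h at room temperature, fluorescence intensity read.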

[10] = qHTS assay to identify small molecule agonists of the peroxisome proliferator-activated receptor delta (PPARd) signaling pathway - cell viability counter screen (AID 743211); further: nearly all actives have a fitted effect of over 55% in size
Procedure, shortened: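 PPARd-bla HEK293H cells (UAS-beta-lactamase reporter) were treated with compounds for 17 h at 37 C. Viability was then read in the same wells by CellTiter-Glo luminescence after 30 min at room temperature.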

[11] = qHTS assay to identify small molecule antagonists of the peroxisome proliferator-activated receptor delta (PPARd) signaling pathway - cell viability counter screen (AID 743213); further: nearly all actives have a fitted effect of over 50% in size
Procedure, shortened: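 HEK293H PPARd UAS-bla cells, 5 h pre-incubation, compound + L165041 300 nM final, 17 h 37 C; B/G FRET substrate 2 h RT; then CellTiter-Glo 30 min RT, luminescence.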

[12] = target: Bile acid receptor (Homo sapiens) (UniProt Q96RI1); experiment: qHTS assay to identify small molecule antagonists of the farnesoid-X-receptor (FXR) signaling pathway (AID 743217; active means well fitted inhibition curve with a large enough effect in the signal ratio in the repeat runs, not every such curve was filed as active; the % refers to the signal ratio)
Procedure, shortened: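 FXR-UAS-bla HEK 293T cells (beta-lactamase reporter) given compound plus chenodeoxycholic acid (50 uM final), 16 h at 37C. LiveBLAzer B/G FRET substrate added for 2 h at room temperature; fluorescence read.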

[13] = qHTS assay to identify small molecule agonists of the farnesoid-X-receptor (FXR) signaling pathway - cell viability counter screen (AID 743218); further: nearly all actives have a fitted effect of over 45% in size
Procedure, shortened: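 FXR-UAS-bla HEK 293T cells exposed to compounds for 16 h at 37C. Cytotoxicity read in the same wells by CellTiter-Glo luminescence after 30 min at room temperature, following the beta-lactamase FRET read.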

[14] = target: Bile acid receptor (Homo sapiens) (UniProt Q96RI1); experiment: qHTS assay to identify small molecule agonists of the farnesoid-X-receptor (FXR) signaling pathway (AID 743220; active means well fitted activation curve with a large enough effect in the signal ratio in the repeat runs, not every such curve was filed as active; the % refers to the signal ratio)
Procedure, shortened: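 Beta-lactamase reporter under UAS control in GeneBLAzer FXR HEK 293T cells (5000/well) measured with LiveBLAzer FRET substrate after 2 h at room temperature. Compound exposure lasted 16 h at 37C.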

[15] = qHTS assay to identify small molecule antagonists of the farnesoid-X-receptor (FXR) signaling pathway - cell viability counter screen (AID 743221; active means well fitted cell-killing curve with a large enough effect in the repeat runs, not every such curve was filed as active; further: nearly all actives have a fitted effect of over 50% in size)
Procedure, shortened: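 FXR-UAS-bla HEK 293T cells were treated with test compounds plus chenodeoxycholic acid (50 uM final) for 16 h at 37 C. Cell viability in the same wells was then read as CellTiter-Glo luminescence after 30 min at room temperature.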

[16] = target: Vitamin D3 receptor (Homo sapiens) (UniProt P11473); experiment: qHTS assay to identify small molecule agonists of the vitamin D receptor (VDR) signaling pathway (AID 743222; calls by dose curve)
Procedure, shortened: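 VDR-bla cells plated 4 h at 37 C, then exposed to compounds for 16 h at 37 C. Beta-lactamase reporter activity measured by fluorescence after 2 h room-temperature loading with LiveBLAzer B/G FRET substrate.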

[17] = target: Vitamin D3 receptor (Homo sapiens) (UniProt P11473); experiment: qHTS assay to identify small molecule antagonists of the vitamin D receptor (VDR) signaling pathway (AID 743223; active means well fitted inhibition curve with a large enough effect in the signal ratio in the repeat runs, not every such curve was filed as active; the % refers to the signal ratio)
Procedure, shortened: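 VDR-bla cells were plated, incubated 4 h at 37C, then given compound and 1alpha,25-dihydroxyvitamin D3 (3 nM final). After 16 h at 37C, LiveBLAzer B/G FRET substrate was added for 2 h at room temperature and fluorescence read.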

[18] = qHTS assay for small molecule agonists of the antioxidant response element (ARE) signaling pathway (AID 743202; active means well fitted activation curve with a large enough effect in the signal ratio in the repeat runs, not every such curve was filed as active; the % refers to the signal ratio)
Procedure, shortened: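 ARE-bla HepG2 cells (beta-lactamase reporter under the antioxidant response element), plated 5 hours, then exposed to compounds 16 hours at 37 C. LiveBLAzer B/G FRET substrate added for 2 hours at room temperature; fluorescence intensity read.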

[19] = target: Peroxisome proliferator-activated receptor delta (Homo sapiens) (UniProt Q03181); experiment: qHTS assay to identify small molecule agonists of the peroxisome proliferator-activated receptor delta (PPARd) signaling pathway (AID 743212; calls by dose curve)
Procedure, shortened: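 GeneBLAzer UAS-bla HEK293H cells carrying a PPARδ construct were exposed to compounds at 37 °C. Beta-lactamase activity was read by FRET fluorescence after 2 h at room temperature with LiveBLAzer B/G substrate.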

[20] = target: Peroxisome proliferator-activated receptor delta (Homo sapiens) (UniProt Q03181); experiment: qHTS assay to identify small molecule antagonists of the peroxisome proliferator-activated receptor delta (PPARd) signaling pathway (AID 743215; active means well fitted inhibition curve with a large enough effect in the signal ratio in the repeat runs, not every such curve was filed as active; the % refers to the signal ratio;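 further: cells stimulated with agonist L165041 at 300 nM final during compound exposure; series mostly up to about 62 µM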)
Procedure, shortened: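 PPARd-bla HEK293H cells (UAS-bla reporter) preincubated 5 h, then given compound plus 300 nM final L165041 agonist for 17 h at 37 C. Beta-lactamase activity read by LiveBLAzer B/G FRET substrate fluorescence after 2 h at room temperature.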
On the % scale 0 is the no-effect control and ±100 the full control effect.

Sequence of Bile acid receptor (Homo sapiens) (Q96RI1 whole entry, looked up): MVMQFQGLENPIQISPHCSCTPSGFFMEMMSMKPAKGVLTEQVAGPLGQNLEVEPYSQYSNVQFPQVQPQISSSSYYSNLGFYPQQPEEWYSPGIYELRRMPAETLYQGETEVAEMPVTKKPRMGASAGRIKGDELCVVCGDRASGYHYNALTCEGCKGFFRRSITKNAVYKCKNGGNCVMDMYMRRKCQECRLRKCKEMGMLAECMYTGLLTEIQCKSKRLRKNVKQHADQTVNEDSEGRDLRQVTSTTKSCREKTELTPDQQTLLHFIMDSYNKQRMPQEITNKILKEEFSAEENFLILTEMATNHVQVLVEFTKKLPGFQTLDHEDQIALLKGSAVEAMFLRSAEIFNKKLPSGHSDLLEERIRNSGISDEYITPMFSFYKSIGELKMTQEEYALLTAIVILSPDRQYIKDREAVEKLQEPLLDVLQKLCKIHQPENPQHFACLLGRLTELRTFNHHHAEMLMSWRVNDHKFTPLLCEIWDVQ
Sequence of Peroxisome proliferator-activated receptor gamma (Homo sapiens) (P37231 whole entry, looked up): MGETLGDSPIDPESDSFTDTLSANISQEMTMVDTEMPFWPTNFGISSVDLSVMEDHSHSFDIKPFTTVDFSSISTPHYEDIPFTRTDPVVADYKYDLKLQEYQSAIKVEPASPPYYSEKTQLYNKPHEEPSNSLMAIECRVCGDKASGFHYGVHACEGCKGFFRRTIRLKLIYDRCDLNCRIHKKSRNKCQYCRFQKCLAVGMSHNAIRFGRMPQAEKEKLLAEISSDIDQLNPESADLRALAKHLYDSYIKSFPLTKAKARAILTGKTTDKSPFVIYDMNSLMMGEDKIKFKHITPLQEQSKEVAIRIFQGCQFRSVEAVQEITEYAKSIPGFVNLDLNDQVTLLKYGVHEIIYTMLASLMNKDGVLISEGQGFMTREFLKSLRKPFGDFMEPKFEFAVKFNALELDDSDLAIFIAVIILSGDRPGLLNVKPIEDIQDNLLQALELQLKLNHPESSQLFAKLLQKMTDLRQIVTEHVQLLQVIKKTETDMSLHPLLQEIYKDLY
Sequence of Peroxisome proliferator-activated receptor delta (Homo sapiens) (Q03181 whole entry, looked up): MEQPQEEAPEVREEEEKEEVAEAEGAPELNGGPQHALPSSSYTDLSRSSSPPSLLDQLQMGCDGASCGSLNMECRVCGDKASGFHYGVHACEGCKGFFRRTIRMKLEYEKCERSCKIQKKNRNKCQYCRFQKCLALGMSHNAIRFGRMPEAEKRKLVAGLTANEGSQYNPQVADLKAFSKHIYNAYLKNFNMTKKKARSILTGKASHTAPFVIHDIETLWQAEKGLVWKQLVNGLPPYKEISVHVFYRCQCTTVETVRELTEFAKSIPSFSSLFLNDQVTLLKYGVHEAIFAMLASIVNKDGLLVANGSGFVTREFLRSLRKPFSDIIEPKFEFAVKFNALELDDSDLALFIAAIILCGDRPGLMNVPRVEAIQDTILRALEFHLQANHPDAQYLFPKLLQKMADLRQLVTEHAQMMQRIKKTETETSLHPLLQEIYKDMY
Sequence of Aryl hydrocarbon receptor (Homo sapiens) (P35869 whole entry, looked up): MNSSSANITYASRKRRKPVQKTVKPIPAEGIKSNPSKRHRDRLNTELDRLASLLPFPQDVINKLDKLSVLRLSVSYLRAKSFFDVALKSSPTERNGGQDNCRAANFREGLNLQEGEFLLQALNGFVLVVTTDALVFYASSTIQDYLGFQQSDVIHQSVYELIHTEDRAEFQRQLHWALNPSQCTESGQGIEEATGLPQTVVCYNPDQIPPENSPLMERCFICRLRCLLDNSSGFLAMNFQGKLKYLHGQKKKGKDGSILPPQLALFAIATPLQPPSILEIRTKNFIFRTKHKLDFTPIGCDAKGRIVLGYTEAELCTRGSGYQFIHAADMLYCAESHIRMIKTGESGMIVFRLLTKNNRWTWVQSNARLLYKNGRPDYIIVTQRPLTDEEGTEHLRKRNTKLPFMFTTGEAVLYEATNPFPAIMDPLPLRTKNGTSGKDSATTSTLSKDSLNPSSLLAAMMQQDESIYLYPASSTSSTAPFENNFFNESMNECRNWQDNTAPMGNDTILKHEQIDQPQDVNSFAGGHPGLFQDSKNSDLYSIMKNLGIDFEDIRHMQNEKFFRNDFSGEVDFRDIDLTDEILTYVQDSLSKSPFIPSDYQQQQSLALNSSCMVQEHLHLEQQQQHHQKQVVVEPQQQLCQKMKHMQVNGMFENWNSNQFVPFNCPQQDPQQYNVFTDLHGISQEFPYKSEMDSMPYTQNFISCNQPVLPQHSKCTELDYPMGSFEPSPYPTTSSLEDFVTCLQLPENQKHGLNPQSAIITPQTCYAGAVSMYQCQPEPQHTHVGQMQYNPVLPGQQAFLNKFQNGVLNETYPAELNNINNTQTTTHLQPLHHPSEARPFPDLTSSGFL
Sequence of Vitamin D3 receptor (Homo sapiens) (P11473 whole entry, looked up): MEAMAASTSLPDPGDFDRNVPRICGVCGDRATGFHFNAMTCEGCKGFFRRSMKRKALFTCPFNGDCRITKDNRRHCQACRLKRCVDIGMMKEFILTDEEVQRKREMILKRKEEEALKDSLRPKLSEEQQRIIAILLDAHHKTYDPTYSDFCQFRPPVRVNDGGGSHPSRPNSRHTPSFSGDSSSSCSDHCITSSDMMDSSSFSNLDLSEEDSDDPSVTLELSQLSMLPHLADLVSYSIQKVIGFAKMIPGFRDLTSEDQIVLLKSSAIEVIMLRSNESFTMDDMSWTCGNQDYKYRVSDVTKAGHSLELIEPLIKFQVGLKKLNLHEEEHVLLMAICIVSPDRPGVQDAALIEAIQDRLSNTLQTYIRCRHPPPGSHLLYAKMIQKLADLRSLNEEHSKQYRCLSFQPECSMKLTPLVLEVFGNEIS

Cc1nc(C)nc(N2C[C@@H](C)N(c3ccnc([C@@H](C)O)n3)[C@@H](C)C2)n1
inactive: Potency [1] | Potency [2] | Potency [3] | outcome [4] | Potency [5] | outcome [6] | outcome [7] | outcome [8] | outcome [9] | outcome [10] | outcome [11] | outcome [12] | Potency [13] | outcome [14] | outcome [15] | outcome [16] | outcome [17]

CCCCOC(=O)C(C)OC(=O)CCC (stereo not drawn)
inactive: Potency [1] | Potency [2] | Potency [3] | outcome [4] | outcome [6] | Potency [18] | outcome [7] | outcome [8] | outcome [9] | outcome [10] | outcome [19] | outcome [11] | outcome [20] | Potency [13] | outcome [15] | outcome [16]

CCCCCCCCCCCCC
inactive: Potency [1] | Potency [2] | Potency [3] | outcome [4] | Potency [5] | outcome [6] | outcome [8] | outcome [19] | outcome [12] | outcome [14] | outcome [15] | outcome [16]

C=CCCCCCCCCCCC
inactive: activity change, negative = cytotoxicity [1] 2.95% [at 8.47 µM] | activation [2] -0.125% [at 8.47 µM] | viability change, negative = cytotoxic [3] 0.7% [at 8.47 µM] | activation [4] -4.62% [at 7.08 µM] | ratio activity, negative = inhibition [5] 16.1% [at 5.95 µM] | activity change, negative = cytotoxicity [6] 13.8% [at 5.95 µM] | viability change, negative = cytotoxic [7] 9.33% [at 8.36 µM] | activity change, negative = cytotoxicity [8] -3.82% [at 5.95 µM] | activation [9] -0.0554% [at 5.95 µM] | activity change, negative = cytotoxicity [10] -1.9% [at 5.95 µM] | activation [19] -5.08% [at 5.95 µM] | ratio activity, negative = inhibition [20] 0.24% [at 6.26 µM] | viability change, negative = cytotoxic [13] 33.3% [at 5.95 µM] | activity change, negative = cytotoxicity [15] 11.4% [at 5.95 µM] | activation [16] -2.3% [at 6.01 µM] | activity change, negative = inhibition [17] 4.12% [at 6.95 µM]

CCCCCCCC[Si](OCC)(OCC)OCC
inactive: Potency [1] | Potency [2] | Potency [3] | outcome [4] | outcome [6] | Potency [18] | outcome [7] | outcome [8] | outcome [9] | outcome [10] | outcome [19] | outcome [11] | outcome [20] | outcome [15] | outcome [16] | outcome [17]

CCCOC(=O)CCCCC(=O)OCCC
inactive: Potency [1] | Potency [2] | Potency [3] | outcome [4] | outcome [6] | Potency [18] | outcome [7] | outcome [8] | outcome [9] | outcome [10] | outcome [19] | outcome [11] | Potency [13] | outcome [15] | outcome [16]

COC(/C=C(\C)CCC=C(C)C)OC
inactive: Potency [1] | Potency [2] | Potency [3] | outcome [4] | Potency [5] | outcome [6] | outcome [7] | outcome [8] | outcome [9] | outcome [10] | outcome [19] | outcome [11] | outcome [20] | outcome [12] | Potency [13] | outcome [15] | outcome [16] | outcome [17]

CC(=O)/C=C/c1ccco1
inactive: Potency [1] | Potency [2] | Potency [3] | outcome [4] | outcome [6] | Potency [18] | outcome [7] | outcome [8] | outcome [9] | outcome [10] | outcome [19] | outcome [11] | outcome [20] | outcome [12] | Potency [13] | outcome [14] | outcome [15] | outcome [17]

CN=C(NC#N)NCCSCc1csc(N=C(N)N)n1
inactive: Potency [1] | Potency [2] | Potency [3] | outcome [4] | outcome [6] | Potency [18] | outcome [7] | outcome [8] | outcome [9] | outcome [10] | outcome [19] | outcome [11] | outcome [20] | Potency [13] | outcome [15]
